12-LOX inh – ALOX12 (human) lipoxygenase inhibition; P18054; purified 12hLO, xylenol orange hydroperoxide absorbance; Potency, µM (doses to about 108 µM), usual class: inhibitors; 580,000 tested, 1.1% active; AID 1671190
Target sequence (P18054 whole entry, looked up): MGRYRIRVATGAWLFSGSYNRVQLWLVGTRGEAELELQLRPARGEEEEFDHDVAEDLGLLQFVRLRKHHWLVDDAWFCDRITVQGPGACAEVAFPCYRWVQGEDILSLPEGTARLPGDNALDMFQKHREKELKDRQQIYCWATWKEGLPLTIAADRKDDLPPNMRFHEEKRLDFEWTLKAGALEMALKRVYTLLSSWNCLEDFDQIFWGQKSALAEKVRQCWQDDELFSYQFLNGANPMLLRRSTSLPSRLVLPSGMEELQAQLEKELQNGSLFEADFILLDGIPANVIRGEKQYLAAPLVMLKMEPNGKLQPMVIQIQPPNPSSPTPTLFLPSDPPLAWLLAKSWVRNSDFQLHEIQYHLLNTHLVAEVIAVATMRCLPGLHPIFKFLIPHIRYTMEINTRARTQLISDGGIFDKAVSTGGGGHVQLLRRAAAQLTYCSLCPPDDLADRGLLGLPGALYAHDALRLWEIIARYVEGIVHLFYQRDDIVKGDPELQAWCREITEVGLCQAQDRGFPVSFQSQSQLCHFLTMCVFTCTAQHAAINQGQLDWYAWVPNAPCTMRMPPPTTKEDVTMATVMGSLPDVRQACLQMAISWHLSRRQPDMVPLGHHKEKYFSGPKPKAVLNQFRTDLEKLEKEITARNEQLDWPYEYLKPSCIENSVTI
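Purified human 12hLO at 150 nM in 25 mM Hepes, 0.01% Triton X-100, pH 7.0, preincubated 15 min at room temperature with compound. Reaction started with 40 uM arachidonic acid, 30 min at room temperature. Hydroperoxide measured by Fe-xylenol orange, 573/405 nm absorbance ratio.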
TDP1 cell CPT – growth inhibition of DT40 Tdp1-/-;hTDP1 cells with camptothecin (screen for TDP1 inhibitors). chicken DT40 Tdp1-/-;hTDP1 cells + 20 nM CPT, ATP luminescence, 48 h. Potency, µM (doses to about 46.2 µM), most hits filed as inhibitors. 420,000 tested, 12% active; further: nearly all actives have a fitted effect of over 55% in size
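Cell growth measured by CellTiter-Glo luminescence after a minimum 48 h, 37 C compound exposure with 20 nM CPT in Tdp1-knockout DT40 cells stably expressing hTDP1, seeded 400/well; qHTS titration format.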
TDP1 cell noCPT – qHTS for Inhibitors of human tyrosyl-DNA phosphodiesterase 1 (TDP1): qHTS in cells in absence of CPT | DT40 Tdp1-/- hTDP1 cells, no CPT, ATP luminescence, 48 h | 420,000 tested, 15% active | Potency, µM (highest dose often 46.2 µM), usual class: inhibitors; further: nearly all actives have a fitted effect of over 55% in size
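Chicken DT40 Tdp1-/- cells stably complemented with human TDP1 were seeded at 400 cells/well with DMSO in place of 20 nM camptothecin. After compound pinning, cells grew at least 48 hr at 37 °C; viability read by CellTiter-Glo luminescence.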
HT1080 IDH1KD tx – HT-1080 IDH1 knockdown cell toxicity (counter line); HT-1080 IDH1 knockdown viability, ATP luminescence, 48 h; Potency, µM (top dose mostly 46.1 µM), most hits filed as cytotoxic; 360,000 tested, 2% active; AID 686971
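After a 2 h attachment period, IDH1KD HT-1080 cells took pin-transferred compound for 48 h at 37 °C; ATP-based luminescence after 10 min room-temperature reagent incubation reported viability.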
HT1080NT lethal – kills 2HG-producing HT-1080-NT fibrosarcoma cells; HT-1080-NT fibrosarcoma viability, CellTiter-Glo ATP luminescence, 48 h; Potency, µM (top dose mostly 46.1 µM), most hits filed as cytotoxic; 360,000 tested, 1.6% active;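 further: NT is the 2HG producing partner of a matched IDH1 knockdown line; nearly all actives have a fitted effect of over 55% in size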
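Compounds were tested in concentration-response format on HT-1080-NT cells for 48 hours at 37 degrees C. Cell viability came from CellTiter-Glo luminescence; curves were classified by r2, response magnitude and activity.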
IL1B secr inh – inflammasome signaling inhibition, IL-1 beta readout; THP-1 LPS/ATP IL-1B secretion, AlphaLISA, 16 h; stronger effect = lower value; activity change, % at 57.5 µM; 360,000 tested, 4.7% active; AID 743279; in the data active means activity change below about -50%; inconclusive means mostly about -30% to -49%
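THP-1 cells pretreated 1 hr with compounds (up to 57.5 uM final), then stimulated with LPS (250 ng/mL final) plus ATP (1.25 mM final); secreted IL-1B measured by AlphaLISA after 16 hr, decreased signal indicating inhibition.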
Of the large screens only hits and unclear results are named; the others gave an inactive call. This is one part of a sample in which hits are shown more often than they occur. Unless noted, the call rests on the fitted dose curve; in most records, active means well fitted curve in the direction sought with a large enough effect; inconclusive means small, poorly fitted or top-dose-only effect, or another doubt; inactive means no such curve, though single readings can be large; an effect the other way counts as inactive or inconclusive.

CSc1nc(N)c(C(=O)Nc2ccc([N+](=O)[O-])cc2)s1	TDP1 cell noCPT inconclusive, IL1B secr inh -74.6
Cc1ccc(C(=O)C(OC(=O)c2ccc(N(C)C)cc2)c2ccccc2)cc1 (configuration not stated)	none (no result: TDP1 cell CPT, TDP1 cell noCPT, HT1080 IDH1KD tx, HT1080NT lethal, IL1B secr inh)
COc1ccccc1CNc1nc(NCc2cnc(C)cn2)c2sccc2n1	TDP1 cell CPT inconclusive, TDP1 cell noCPT inconclusive
CC(C)C[C@H]1CN=C(Nc2ccccc2)N1CCc1cccc(F)c1	TDP1 cell CPT 10µM, TDP1 cell noCPT inconclusive, IL1B secr inh -52 (no result: 12-LOX inh)
CCCCc1ccc(C(=O)NCc2ccncc2)cc1	none (no result: TDP1 cell CPT, TDP1 cell noCPT, HT1080 IDH1KD tx, HT1080NT lethal, IL1B secr inh)
CCN(CC)c1ccc(/C=N/NC(=O)c2cccc(S(=O)(=O)Nc3ccccc3OC)c2)c(O)c1	TDP1 cell CPT 3.3µM, TDP1 cell noCPT 2.9µM, HT1080 IDH1KD tx inconclusive, HT1080NT lethal inconclusive
CCOc1ccccc1NC(=O)c1ccccc1-c1nc(-c2ccccc2OC)no1	TDP1 cell CPT 16µM, TDP1 cell noCPT 9.2µM
CC(=O)c1cccc(-c2ccnc3c2CC(C(=O)Nc2cccc(OC(F)(F)F)c2)O3)c1 (configuration not stated)	12-LOX inh inconclusive, TDP1 cell noCPT inconclusive, HT1080 IDH1KD tx 16.4µM, HT1080NT lethal inconclusive
CN(CC(=O)Nc1ccccc1Br)C(=O)c1ccc(-c2ccc(Cl)cc2)o1	TDP1 cell CPT inconclusive, TDP1 cell noCPT inconclusive
Nc1c(N=Nc2ccc([N+](=O)[O-])cc2)c(S(=O)(=O)O)cc2cc(S(=O)(=O)O)c(/C=C/c3ccccc3)c(O)c12	TDP1 cell CPT 10µM, TDP1 cell noCPT 14µM (no result: 12-LOX inh, HT1080 IDH1KD tx, HT1080NT lethal, IL1B secr inh)
CCn1c(NCCO)nc2c1c(=O)n(C)c(=O)n2C	none (no result: TDP1 cell CPT, TDP1 cell noCPT, HT1080 IDH1KD tx, HT1080NT lethal, IL1B secr inh)
CN(C)CCCN(Cc1ccccc1)C(=S)Nc1ccc(F)c(Cl)c1	TDP1 cell noCPT 18µM, HT1080 IDH1KD tx inconclusive, HT1080NT lethal inconclusive, IL1B secr inh inconclusive
Cc1noc(C)c1S(=O)(=O)N1CCC2(CC1)N(CC1CC1)C(=O)CS2=O (configuration not stated)	none (no result: TDP1 cell CPT, TDP1 cell noCPT, HT1080 IDH1KD tx, HT1080NT lethal, IL1B secr inh)
c1ccc(CNc2nc(NCc3ccccc3)c3sccc3n2)cc1	12-LOX inh inconclusive, TDP1 cell CPT 23.1µM, TDP1 cell noCPT 18.4µM, HT1080 IDH1KD tx inconclusive, HT1080NT lethal inconclusive, IL1B secr inh -72.9
CCOC(=O)c1cc(S(=O)(=O)Nc2ccc(OCc3ccccc3)cc2)[nH]n1	12-LOX inh 8.9µM (no result: TDP1 cell CPT, TDP1 cell noCPT, HT1080 IDH1KD tx, HT1080NT lethal, IL1B secr inh)
Cc1[nH]n(-c2ccccc2)c(=O)c1C(c1ccc(O)c([N+](=O)[O-])c1)c1c(C)[nH]n(-c2ccccc2)c1=O	none
Cc1cccc(C)c1OCC(N)C(C)C (configuration not stated)	12-LOX inh inconclusive, IL1B secr inh -57
N#Cc1nc(COc2ccc3c(c2)OCO3)oc1N1CCCC1	none (no result: TDP1 cell CPT, TDP1 cell noCPT, HT1080 IDH1KD tx, HT1080NT lethal, IL1B secr inh)
Cc1ccc(-n2nc3c(N4CCCC(C(=O)NCCc5ccccc5)C4)nnc(C)c3c2C)cc1 (configuration not stated)	TDP1 cell CPT 16µM, TDP1 cell noCPT 16µM (no result: HT1080 IDH1KD tx, HT1080NT lethal, IL1B secr inh)
Cc1cc(C)nc(SCc2ccc(C(=O)N/N=C/c3ccc(C(=O)O)cc3)cc2)n1	none
C=CCOC(=O)C1=C(C)NC(C)=C(C(=O)OCC=C)C1/C=C/c1ccccc1	TDP1 cell CPT inconclusive, TDP1 cell noCPT inconclusive, HT1080 IDH1KD tx 18µM, HT1080NT lethal inconclusive, IL1B secr inh -69
COCc1nc(C2CCCN(C(=O)C3CCC3)C2)no1 (configuration not stated)	none (no result: TDP1 cell CPT, TDP1 cell noCPT, HT1080 IDH1KD tx, HT1080NT lethal, IL1B secr inh)
C=C(C)c1cccc(C(C)(C)NC(=O)N2CCCC(C)C2)c1 (configuration not stated)	TDP1 cell CPT 23.1µM, TDP1 cell noCPT inconclusive
CCCOc1ccc(Br)cc1/C=N/NC(=O)c1cc(OC)c(OC)c(OC)c1	none
O=C(CC(c1ccccc1)c1ccc2c(c1)OCO2)N1CCCCCC1 (configuration not stated)	none (no result: TDP1 cell CPT, TDP1 cell noCPT, HT1080 IDH1KD tx, HT1080NT lethal, IL1B secr inh)
O=C(CCl)Nc1cccc(S(=O)(=O)N2CCCCCC2)c1	TDP1 cell CPT 4.1µM, TDP1 cell noCPT 5.2µM, HT1080 IDH1KD tx 18µM, HT1080NT lethal inconclusive, IL1B secr inh -102

Screening data (PubChem)
